High-throughput results as filed in PubChem BioAssay.
A selection: hits, their analogues and other compounds. The true share with any hit is near 3.4%.
pPAFAH FP inh = pPAFAH (human) enzyme inhibition; Q13093; recombinant pPAFAH, FP-rhodamine probe fluorescence polarization; inhibition, % at 3.39 µM; 330,000 compounds, 1.5% hits; AID 463082;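 active = inhibition above the mean inhibition across the screen plus 3 SD, cut at about 25% in these data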;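 note: inhibitors block binding of the rhodamine activity-based probe so polarization drops; 0% = enzyme with DMSO and 100% = wells lacking pPAFAH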
Target sequence (Q13093 whole entry, looked up): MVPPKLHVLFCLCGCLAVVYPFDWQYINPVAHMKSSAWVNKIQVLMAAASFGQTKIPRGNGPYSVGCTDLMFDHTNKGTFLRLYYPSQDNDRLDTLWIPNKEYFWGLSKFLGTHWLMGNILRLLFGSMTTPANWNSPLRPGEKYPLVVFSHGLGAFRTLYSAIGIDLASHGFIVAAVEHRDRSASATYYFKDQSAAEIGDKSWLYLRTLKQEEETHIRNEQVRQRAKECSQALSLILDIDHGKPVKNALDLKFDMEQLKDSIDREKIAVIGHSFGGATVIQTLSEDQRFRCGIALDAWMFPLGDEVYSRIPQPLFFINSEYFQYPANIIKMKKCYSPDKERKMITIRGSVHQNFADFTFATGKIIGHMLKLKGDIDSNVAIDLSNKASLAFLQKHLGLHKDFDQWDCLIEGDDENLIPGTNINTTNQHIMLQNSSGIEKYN
PP1 inh = PP1-alpha (human) inhibition in PP5 counter-screen; P62136; purified PP1alpha, OMFP fluorescence; inhibition, % at 6.7 µM; 320,000 compounds, 0.9% hits;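 active = inhibition above the mean inhibition of all tested compounds plus 3 SD, computed separately for each screening campaign, cut at about 15% in these data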
PAFAH2 FP inh = PAFAH2 (human) inhibition; 340,000 compounds, 0.99% hits; Q99487; recombinant PAFAH2, FP-rhodamine activity probe, fluorescence polarization; inhibition, % at 3.39 µM;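 active = inhibition above the mean over all tested compounds plus 3 SD, cut at about 30% in these data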;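 note: inhibitors block probe labeling of enzyme so polarization drops; 0% = enzyme with DMSO and 100% = wells lacking PAFAH2 protein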
PP5 inh = blocks human protein phosphatase 5 activity | purified PP5c, OMFP substrate fluorescence | P53041 | inhibition, % at 6.7 µM | 320,000 compounds, 0.18% hits;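 active = inhibition above the campaign's mean inhibition across all tested compounds plus 3 SD, cut at about 9.5% in these data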;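 note: 0% = DMSO only and 100% = 100 µM cantharidin control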
PAFAH1B2 FP inh = inhibitors of human PAFAH1B2 | 340,000 compounds, 1.2% hits | P68402 | AID 492953 | inhibition, % at 3.39 µM | recombinant PAFAH1B2, FP-rhodamine activity probe, fluorescence polarization;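 active = inhibition above the mean of all tested compounds plus 3 SD, cut at about 24% in these data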;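 note: 0% = enzyme with DMSO and 100% = wells lacking PAFAH1B2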
Target sequence (P68402 whole entry, looked up): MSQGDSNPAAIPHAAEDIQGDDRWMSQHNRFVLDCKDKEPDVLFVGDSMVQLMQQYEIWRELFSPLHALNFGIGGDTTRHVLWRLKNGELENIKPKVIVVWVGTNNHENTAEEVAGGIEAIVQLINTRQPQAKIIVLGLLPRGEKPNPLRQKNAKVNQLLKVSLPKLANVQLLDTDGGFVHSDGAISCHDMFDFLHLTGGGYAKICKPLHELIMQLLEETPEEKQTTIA
PAFAH1B3 FP inh = inhibitors of human PAFAH1B3 | Q15102 | recombinant PAFAH1B3, FP-rhodamine probe, fluorescence polarization | inhibition, % at 3.39 µM | 340,000 compounds, 0.28% hits;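 active = inhibition above the screen-wide average of all tested compounds plus 3 SD, cut at about 25% in these data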;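 note: 0% = enzyme with DMSO only and 100% = wells lacking PAFAH1B3 protein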
PP1 inh confirm = human PP1 phosphatase inhibition, confirmation. shares compounds with PP1 inh. purified PP1alpha, OMFP substrate fluorescence. inhibition, % at 6.7 µM. 1,900 compounds, 52% hits;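 active = mean PP1 inhibition above a set limit taken from the earlier primary screen, cut at about 15% in these data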
PP5 inh counter = PP5 phosphatase inhibition, counter-screen for PP1 inhibitors; AID 2360; 1,900 compounds, 4% hits; inhibition, % at 6.7 µM; shares compounds with PP1 inh; purified PP5c, OMFP fluorescence;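 active = mean PP5 inhibition over triplicate wells above about 9.5% taken from the earlier PP1 screen, limit read from the data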
The depositor's hits bear a star; . = no result shown.

SMILES | pPAFAH FP inh | PP1 inh | PAFAH2 FP inh | PP5 inh | PAFAH1B2 FP inh | PAFAH1B3 FP inh | PP1 inh confirm | PP5 inh counter
CC(Oc1cccc(Cl)c1)C(=O)Nc1nc(-c2ccccn2)cs1 (stereo unspecified) | 10 | 30* | 13 | 7 | 2 | 10 | 36* | 2
S=c1[nH]ncn2c1cc1oc3ccccc3c12 | -1 | 4 | 1 | -2 | 3 | 3 | . | .
O=C(NCc1ccc2c(c1)OCO2)c1cc2c(s1)CSC2 | 21 | 2 | 6 | 3 | -1 | 0 | . | .
O=C(NCc1ccccc1Br)c1cccc2c1C(=O)c1ccc(N3CCOCC3)cc1S2(=O)=O | 15 | 28* | . | -2 | . | . | 37* | -7
COc1ccccc1N1CCN(Cc2cc(=O)n3ccsc3n2)CC1 | -4 | -2 | 3 | 0 | 4 | -1 | . | .
COc1ccc(Nc2nccc(-c3ccc(C#N)cc3)n2)cc1 | 2 | 20* | 2 | -6 | 0 | 7 | 6 | -3
SC(COCc1ccccc1)CN1CCN(Cc2ccc3c(c2)OCO3)CC1 (stereo unspecified) | 0 | 25* | -6 | 0 | -4 | 5 | 2 | -4
Cc1cccc(Nc2nnc(SCC(=O)Nc3cccc(S(=O)(=O)N4CCCCC4)c3)s2)c1 | 4 | 4 | -19 | 2 | -11 | -8 | . | .
COc1ccc(CNC(=O)C2CCN(S(=O)(=O)c3ccc4c(c3)CC(C)N4C(=O)C3CC3)CC2)cc1 (stereo unspecified) | 8 | 2 | -2 | 4 | 0 | 0 | . | .
Nc1nc(-c2ccccn2)nc(N)c1Cc1ccc(Cl)cc1Cl | -1 | 34* | 7 | 2 | -1 | 3 | 47* | 5
CC(C)(C)c1ccc(C(=O)Nc2ncn[nH]2)cc1 | 3 | 26* | -1 | 0 | 8 | 8 | 6 | -6
Nc1nc(-c2ccccn2)nc(N)c1Cc1c(F)cccc1Cl | 6 | 27* | -4 | 1 | 2 | 4 | 47* | -2
Cc1cccc(C)c1Nc1nnc(SCC(=O)Nc2cc(S(=O)(=O)N3CCCCC3)ccc2Cl)s1 | -5 | 24* | -3 | 4 | -2 | 6 | 21* | 0
CN(C(=O)COC(=O)c1cc([N+](=O)[O-])ccc1N1CCCC1)C1CCS(=O)(=O)C1 (stereo unspecified) | -7 | -3 | -2 | -2 | 2 | 8 | . | .
CCCCn1c(N)c(N(CC(C)C)C(=O)COc2cc(C)ccc2Cl)c(=O)[nH]c1=O | . | . | 2 | . | 0 | 7 | . | .
Cc1cc(C2=NNC(=NC3CCCCC3)SC2)c(C)n1-c1c(C)n(C)n(-c2ccccc2)c1=O | 9 | 19* | 9 | 2 | 1 | 2 | 0 | -3
CCN(Cc1ccccc1)c1ccc(/C=N/N=C(N)N)cc1 | 7 | 18* | 5 | 2 | 25* | 7 | 3 | -1
COc1ccc(OCC(=O)NNC(=O)c2cccc(O)c2)cc1 | 0 | -1 | -17 | -1 | 0 | -3 | . | .
COC(=O)c1ccc(NS(=O)(=O)c2cc(-c3cc(C)no3)ccc2OC)cc1 | 18 | -2 | 1 | 1 | 4 | 5 | . | .
CCOC(=O)N1CCN(S(=O)(=O)c2ccc(C(=O)Nc3nnc(CSC)o3)cc2)CC1 | -1 | 18* | -11 | -4 | 2 | -1 | 6 | 1
O=c1c2ccccc2c(C=Nc2cccc(S(=O)(=O)NC3=NCCCCC3)c2)c(O)n1Cc1ccccc1 | 0 | 19* | -21 | -1 | -5 | -5 | 7 | -2
COc1cc(/C=C2/SC(=Nc3ccc(O)cc3)NC2=O)ccc1O | 7 | 23* | -1 | 1 | 3 | -4 | 24* | -1
Cc1cc(C)cc(NC(=O)CCC(=O)N2CCSc3ccccc32)c1 | 12 | -6 | 0 | 2 | 6 | 1 | . | .
O=C(NC(Cc1ccccc1)C(=O)O)OCc1ccccc1 (stereo unspecified) | 7 | 0 | -7 | 3 | 1 | 1 | . | .
CC(CCc1ccccc1)NC(=O)COC(=O)c1cccnc1Cl (stereo unspecified) | 10 | . | 10 | . | 7 | -2 | . | .
SMILES | pPAFAH FP inh | PP1 inh | PAFAH2 FP inh | PP5 inh | PAFAH1B2 FP inh | PAFAH1B3 FP inh | PP1 inh confirm | PP5 inh counter
O=C(NN=Cc1cc([N+](=O)[O-])ccc1O)c1cccc2ccccc12 | . | . | 25 | . | 6 | 11 | . | .
COc1cc(OC)cc(-n2nnnc2SCC(=O)NC2CCCC2)c1 | 4 | -1 | 5 | 0 | 8 | 1 | . | .
Cc1occc1C(=O)/C(C#N)=C/c1ccc(O)c(Br)c1 | 13 | 1 | 9 | 0 | 6 | 6 | . | .
CCc1noc(C)c1C(=O)OCC(=O)N(CCOC)c1c(N)n(Cc2ccccc2)c(=O)[nH]c1=O | 7 | 22* | 1 | -4 | 5 | 9 | -6 | -5
COCCCNC(=O)C(=O)Nc1cc2c3c(c1)CCN3C(=O)CC2 | 3 | -4 | -8 | 1 | 1 | 4 | . | .
CC1(C)Cc2c(C#N)c(N3CCN(C(=O)c4ccco4)CC3)nc(-c3ccco3)c2CS1 | 32* | 19* | 17 | 6 | -3 | 2 | 3 | -3
Cc1cccc(C(=O)NC(C(=O)Nc2nc(-c3ccccn3)cs2)C(C)C)c1 (stereo unspecified) | -4 | 21* | 1 | 2 | 5 | 1 | 25* | -1
CCCC(=O)Oc1ccccc1C1SCc2cc(C)c(C)cc2CS1 | 3 | 22* | -2 | -1 | -4 | 5 | -2 | -6
C#CCOCCOCCOCCNc1nc(N2CCN(C(=O)[C@H](Cc3ccc(O)cc3)n3cc([C@@H](N)C(C)CC)nn3)CC2)nc(N2CCN(C(=O)[C@H](Cc3cc4ccccc4[nH]3)n3cc([C@@H](N)CC(C)C)nn3)CC2)n1 (stereo partly specified) | 0 | 20* | . | 2 | . | . | -17 | -1
CN(C)C(=O)CSc1nc(-c2ccccc2)nc2c1CCCC2 | 2 | 1 | 3 | 5 | 2 | 5 | . | .
CCOC(=O)c1cnc(-n2nc(C)cc2C)nc1NCCc1ccccc1 | 6 | 57* | -5 | 7 | 5 | 3 | 51* | -1
COc1ccc2c(Cl)c(C(=O)N/N=C/c3ccncc3)sc2c1 | -4 | 40* | -22 | 0 | -8 | -19 | 48* | -5
